Molecules are shown by their SMILES. Several values for one entry are separate records, joined by “and”; a condition that tells them apart may be missing. Equal entries are not always repeated. Values without a mark were called inactive. Results filed as inconclusive are left out. Activity calls are given as the source filed them. Unless noted, the call rests on the fitted dose curve; in most records, active means well fitted curve in either direction with a large enough effect (not every such curve was filed as active); inconclusive means small, poorly fitted or top-dose-only effect, or another doubt; inactive means flat fitted curve, though single readings scatter. Some results are limits rather than exact numbers.

Test [1] can be described thus: AP1 Signaling Pathway (AID 357). Further: on the % scale 0 is the no-effect control and ±100 the full control effect. Particulars: ME-180 AP-1-bla reporter, EGF-induced, beta-lactamase ratio, 5 h. In outline:
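AP-1-bla ME-180 cells with beta-lactamase reporter under AP-1 response element, stimulated with EC50 EGF; compounds titrated, 5 hours at 37 degrees Celsius. CCF4 read at 460/530 nm ratio; positive and negative modulators judged by AC50.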

The target in test [2] is Cytochrome P450 1A2 (Homo sapiens) (UniProt P05177). The test can be described thus: p450-cyp1a2 (AID 410; calls by dose curve; further: potency means the concentration at half of the fitted maximal effect;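 on activity change, negative = inhibition: -100% = full effect of reference inhibitor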). The conditions noted are these: recombinant CYP1A2, luciferin-ME demethylation, luminescence; series mostly up to 25.6 µM. In outline:
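Luminescent demethylation readout: Luciferin-ME (100uM, equal to Km) turned over by 20nM CYP1A2 for 60 min at room temperature after NADPH regeneration addition, following 10 min compound preincubation. Normalization used 57 uM furafylline as full inhibition.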

Test [3] can be described thus: NFAT Signaling Pathway (AID 444).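 Further: carbachol stimulus at about its EC50 of 1 µM final; on the % scale 0 is the no-effect control and ±100 the full control effect.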 Particulars: Jurkat NFAT-bla M1, carbachol, beta-lactamase ratio, 5 h. In outline:
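Jurkat cells with NFAT-driven β-lactamase reporter and co-expressed M1 receptor, stimulated with carbachol (final 1 uM, ~EC50), compound titration, 5 h at 37 °C. CCF4 loaded 1 h at RT; 460/530 nm ratio gave %activity and AC50.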

The nature of test [4]: Stat Signaling Pathway (AID 446).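 Further: ME-180 cervical cancer cells given 40 pM IL-6 alongside compound; SIE-controlled beta-lactamase reporter measured as 460/530 nm FRET emission ratio; on the % scale 0 is the no-effect control and ±100 the full control effect.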 Particulars: ME-180 (cervical carcinoma) SIE beta-lactamase reporter, IL-6 stimulated, 5 h; at 17.2 µM (top of the series). In outline: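 Compound effects on IL-6-induced STAT reporter activity were measured in ME-180 cells. After overnight culture, cells were co-treated with 40 pM IL-6 for 5 hrs before beta-lactamase substrate loading at room temperature.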
Test [5] concerns the target Glucocorticoid receptor (Homo sapiens) (UniProt P04150). The test can be described thus: GR-GFP Redistribution (AID 450;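 active means compounds whose dose series gives a full or clear partial fitted curve of increased nuclear translocation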; further: potency means the concentration at half of the fitted maximal effect). Particulars: U2OS GR-GFP nuclear translocation, laser cytometry, 2 h.
Test [6] shares this target. The test can be described thus: GR-EFC Redistribution (AID 451; calls by dose curve; further: potency means the concentration at half of the fitted maximal effect). Particulars: CHO-K1 GR-EFC translocation, beta-gal luminescence, 2 h. In short, it runs like this: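 CHO-K1 cells expressing nuclear EA and GR-ED fragments of b-gal; compounds titrated up to 46 uM final, 2 h at 37 C. GR nuclear translocation read as complemented b-gal luminescence after 1 h RT detection.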

Test [7] concerns the target Mitogen-activated protein kinase 10 (Mus musculus) (UniProt Q61831). In words: JNK3 AlphaScreen Assay (AID 530).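 Further: kinase came from lysate of stimulated human HepG2 cells; signal reports phosphorylation of biotinylated GST-cJun 1-79 at Ser73 with 10 µM ATP; on the % scale 0 is the no-effect control and ±100 the full control effect.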 The conditions noted are these: JNK3 lysate, c-Jun phosphorylation; series mostly up to 25.6 µM. In short, it runs like this: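 Activity was read by AlphaScreen after JNK3-containing HepG2 lysate (cytokine pre-activated) phosphorylated biotinylated GST-cJun with 10 uM ATP at room temperature. Phospho-Ser73 cJun antibody with Protein-A acceptor beads provided detection.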

Test [8] deals with Lysosomal acid glucosylceramidase (Homo sapiens) (UniProt P04062). The test can be described thus: Glucocerebrosidase-p2 (AID 348; in the data active means potency below about 10 µM; further: potency means the concentration at half of the fitted maximal effect). The conditions noted are these: purified GBA, blue fluorogenic substrate, 40 min. In short, it runs like this: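 Normal human glucocerebrosidase (0.2 nM) with blue fluorogenic substrate (80 uM final) in citrate/phosphate pH 5.9 with 10mM sodium taurocholate, 0.01% tween-20; 40 min RT, NaOH/glycine stop; fluorescence Ex 365/Em 440; AC50 from a titration from 0.6 nM upwards.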
Lysosomal acid glucosylceramidase (Homo sapiens), sequence (P04062 whole entry, looked up): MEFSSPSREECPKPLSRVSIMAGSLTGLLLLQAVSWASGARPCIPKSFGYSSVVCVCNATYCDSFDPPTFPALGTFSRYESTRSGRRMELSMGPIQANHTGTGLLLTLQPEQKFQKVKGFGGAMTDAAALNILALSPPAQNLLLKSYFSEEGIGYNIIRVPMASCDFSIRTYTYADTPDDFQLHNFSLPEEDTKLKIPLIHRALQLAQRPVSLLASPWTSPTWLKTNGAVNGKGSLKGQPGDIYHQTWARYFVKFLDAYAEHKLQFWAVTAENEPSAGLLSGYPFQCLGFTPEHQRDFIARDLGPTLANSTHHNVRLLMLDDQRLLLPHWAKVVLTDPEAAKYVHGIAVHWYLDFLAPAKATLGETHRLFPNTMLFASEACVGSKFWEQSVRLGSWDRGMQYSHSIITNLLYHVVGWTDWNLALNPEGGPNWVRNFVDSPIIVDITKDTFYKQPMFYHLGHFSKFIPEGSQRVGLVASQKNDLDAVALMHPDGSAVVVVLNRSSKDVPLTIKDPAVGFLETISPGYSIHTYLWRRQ

Test [9] can be described thus: Cell Viability - Jurkat (AID 426;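 active means dose-dependent loss of cell ATP signal giving a full or clear fitted curve, ranked by lower potency value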;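 further: potency means the concentration at half of the fitted maximal effect; cells exposed to compound for 40 hours at 37 °C before ATP read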). Particulars: qHTS. In short, it runs like this: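 Cytotoxicity taken as drop in cellular ATP (CellTiter-Glo luminescence, 20 min room temperature) after 40 hr, 37C treatment of 5000 Jurkat Clone E6-1 cells per well; concentration-response fitted with Hill equation for AC50.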
The nature of test [10]: Cell Viability - N2a (AID 540; active means well fitted curve in the direction sought with a large enough effect; an effect the other way counts as inactive or inconclusive; further: potency means the concentration at half of the fitted maximal effect; nearly all actives have a fitted effect of over 45% in size). The conditions noted are these: N2a mouse neuroblastoma cell viability; activity change, negative = cytotoxicity: at 92.2 µM (top of the series). In short, it runs like this: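 CellTiter-Glo ATP luminescence, read 20 min after reagent at room temperature, reported viability following 40 h compound treatment at 37 °C. N2a mouse neuroblastoma cells seeded 1500/well; Hill equation gave AC50.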

The nature of test [11]: Cell Viability - NIH 3T3 (AID 541; active means well fitted curve in the direction sought with a large enough effect; an effect the other way counts as inactive or inconclusive; further: potency means the concentration at half of the fitted maximal effect; nearly all actives have a fitted effect of over 25% in size). The conditions noted are these: NIH 3T3 cell viability, qHTS; activity change, negative = cytotoxicity: at 92.2 µM (top of the series). In outline: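 Intracellular ATP (CellTiter-Glo luminescence, 20 min at room temperature) measured after 40 hr compound exposure at 37 °C of 1000 NIH 3T3 mouse fibroblasts/well in complete medium; AC50 derived by Hill-equation modelling of qHTS concentration-response curves.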

Test [12] is described as follows: Cell Viability - HUV-EC-C (AID 542; active means well fitted curve in the direction sought with a large enough effect; an effect the other way counts as inactive or inconclusive; further: potency means the concentration at half of the fitted maximal effect; nearly all actives have a fitted effect of over 35% in size). Particulars: HUV-EC-C endothelial cell viability, qHTS; series mostly up to 92.2 µM. In short, it runs like this:
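CellTiter-Glo luminescence measured ATP loss in HUV-EC-C cells (1000/well) after 40 hr compound exposure at 37 °C, in complete culture medium. Concentration-response data were Hill-fitted to give AC50.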

Test [13] is described as follows: Cell Viability - H-4-II-E (AID 543; active means well fitted curve in the direction sought with a large enough effect; an effect the other way counts as inactive or inconclusive; further: potency means the concentration at half of the fitted maximal effect; nearly all actives have a fitted effect of over 35% in size). Particulars: H-4-II-E rat hepatoma viability; series mostly up to 92.2 µM. In outline: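 CellTiter-Glo luminescence (intracellular ATP) measured after 40 h compound exposure at 37 °C in H-4-II-E rat hepatoma cells seeded at 1500/well. Values are AC50s fitted with the standard Hill equation.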
A short description of test [14]: Cell Viability - BJ (AID 421; calls by dose curve;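 further: potency means the concentration at half of the fitted maximal effect; cells exposed to compound for 40 hours at 37 °C before readout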). Particulars: BJ fibroblast viability, qHTS. In outline: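 Luminescent ATP signal (CellTiter-Glo, 20 min at room temperature) served as the read-out of viable BJ cells after 40 hours of compound treatment. Responses were scaled between DMSO and 100 uM tamoxifen, and AC50 values were obtained by Hill modeling.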
Test [15] is described as follows: Cell Viability - Hek293 (AID 427;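 active means compounds whose dose-response curve shows a full or clear partial loss of cell viability, called from curve shape rather than a numeric limit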;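 further: potency means the concentration at half of the fitted maximal effect; cells exposed to compound for 40 hours at 37 °C before reading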). Particulars: qHTS. In short, it runs like this: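 Luminescent ATP read-out (CellTiter-Glo, 20 min RT) after 40 hr compound exposure at 37 °C in complete medium. Signal normalized to DMSO (basal) and 100 uM tamoxifen (100% inhibition); concentration-response fitted with the standard Hill equation to give AC50.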
The nature of test [16]: Cell Viability - HepG2 (AID 433; calls by dose curve; further: potency means the concentration at half of the fitted maximal effect). The conditions noted are these: qHTS. In outline:
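Read-out is luciferase-based quantitation of cellular ATP as a measure of viable HepG2 cells after 40 h treatment at 37 °C. Signal decrease is scaled between DMSO-only and 100 uM tamoxifen controls, with AC50 fitted by the Hill equation.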

Test [17] is described as follows: Cell Viability - MRC5 (AID 434; calls by dose curve;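 further: potency means the concentration at half of the fitted maximal effect; cells exposed to compound for 40 hours at 37 °C; potency reflects cytotoxicity seen as loss of intracellular ATP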). Particulars: MRC5 lung fibroblast viability, qHTS. In short, it runs like this: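 ATP luminescence read-out (CellTiter-Glo, 20 min RT) after 40 hr, 37 °C compound exposure of 1500 MRC5 cells/well. Data normalized to DMSO (basal) and 100 uM tamoxifen (100% inhibition); AC50 from standard Hill equation.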
The nature of test [18]: Cell Viability - SK-N-SH (AID 435; calls by dose curve; further: potency means the concentration at half of the fitted maximal effect). The conditions noted are these: SK-N-SH neuroblastoma cell viability qHTS. In short, it runs like this: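 Luminescent ATP signal served as the viability read-out after 40 hours of compound treatment of human neuroblastoma SK-N-SH cells. Concentration-response data, scaled between DMSO and 100 uM tamoxifen, gave AC50 values by standard Hill modeling.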

A short description of test [19]: Cell Viability - SH-SY5Y (AID 544; active means well fitted curve in the direction sought with a large enough effect; an effect the other way counts as inactive or inconclusive; further: potency means the concentration at half of the fitted maximal effect; nearly all actives have a fitted effect of over 55% in size). Particulars: SH-SY5Y neuroblastoma cell viability; viability change, negative = cytotoxic: at 92.2 µM (top of the series). In short, it runs like this: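 Cytotoxicity measured via ATP-dependent luciferase luminescence (CellTiter-Glo) following 40 h, 37 °C exposure of 1500 SH-SY5Y cells per well. Concentration-response data were fitted with the standard Hill equation to give AC50.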

Test [20] in a line: Cell Viability - Renal Proximal Tubule (AID 545; active means well fitted curve in the direction sought with a large enough effect; an effect the other way counts as inactive or inconclusive; further: potency means the concentration at half of the fitted maximal effect; nearly all actives have a fitted effect of over 40% in size). The conditions noted are these: renal proximal tubule cells viability, primary cells of rat origin; activity change, negative = cytotoxicity: at 91.7 µM (top of the series). In short, it runs like this:
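Luminescent ATP signal (CellTiter-Glo) served as the viability read-out after 40 hr compound exposure of freshly isolated rat proximal tubule cells at 37 °C. Concentration-dependent ATP loss was fitted with the Hill equation to give AC50.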

Cytochrome P450 1A2 (Homo sapiens), sequence (P05177 whole entry, looked up): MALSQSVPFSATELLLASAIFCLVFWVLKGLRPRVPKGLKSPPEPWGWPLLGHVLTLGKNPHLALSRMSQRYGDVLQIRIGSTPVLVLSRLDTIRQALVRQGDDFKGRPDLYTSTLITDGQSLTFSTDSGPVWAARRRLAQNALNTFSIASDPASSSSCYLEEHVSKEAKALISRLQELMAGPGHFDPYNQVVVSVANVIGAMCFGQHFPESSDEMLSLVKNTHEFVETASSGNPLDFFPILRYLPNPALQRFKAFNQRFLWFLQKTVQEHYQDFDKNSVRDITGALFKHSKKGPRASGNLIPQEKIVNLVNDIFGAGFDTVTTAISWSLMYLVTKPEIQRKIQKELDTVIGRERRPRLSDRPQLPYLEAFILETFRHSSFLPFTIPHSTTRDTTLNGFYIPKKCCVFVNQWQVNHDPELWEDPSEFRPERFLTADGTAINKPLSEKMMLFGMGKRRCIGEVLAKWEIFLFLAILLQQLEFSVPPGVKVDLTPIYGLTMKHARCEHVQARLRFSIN
Glucocorticoid receptor (Homo sapiens), sequence (P04150 whole entry, looked up, the tested form may be a part): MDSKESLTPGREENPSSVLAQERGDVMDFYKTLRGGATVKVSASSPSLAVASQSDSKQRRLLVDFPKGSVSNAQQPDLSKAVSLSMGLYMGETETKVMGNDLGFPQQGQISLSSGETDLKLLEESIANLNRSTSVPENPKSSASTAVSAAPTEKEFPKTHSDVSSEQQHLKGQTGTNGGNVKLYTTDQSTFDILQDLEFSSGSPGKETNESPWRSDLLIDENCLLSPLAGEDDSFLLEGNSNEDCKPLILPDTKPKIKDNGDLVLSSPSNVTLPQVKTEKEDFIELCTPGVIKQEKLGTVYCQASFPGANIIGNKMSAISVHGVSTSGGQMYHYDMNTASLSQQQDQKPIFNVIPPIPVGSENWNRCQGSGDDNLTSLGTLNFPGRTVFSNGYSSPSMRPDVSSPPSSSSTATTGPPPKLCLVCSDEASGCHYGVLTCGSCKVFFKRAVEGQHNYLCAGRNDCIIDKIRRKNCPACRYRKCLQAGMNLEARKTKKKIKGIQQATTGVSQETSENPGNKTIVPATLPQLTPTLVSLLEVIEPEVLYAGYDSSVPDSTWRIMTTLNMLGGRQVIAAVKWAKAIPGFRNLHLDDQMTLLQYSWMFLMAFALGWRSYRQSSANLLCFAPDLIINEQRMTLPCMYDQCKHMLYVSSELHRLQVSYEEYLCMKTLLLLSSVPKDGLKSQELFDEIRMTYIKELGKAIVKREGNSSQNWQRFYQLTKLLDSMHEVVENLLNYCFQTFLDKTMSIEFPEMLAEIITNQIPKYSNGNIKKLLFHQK

Regarding `NCCc1ccn[nH]1`, the activity change, negative = inhibition is 2.73% in test [1] (at 17.2 µM (top of the series)) and -6.22% in test [3] (at 17.2 µM (top of the series)). The Potency entry in test [2] was “inactive”. Moreover, the activity, negative = inhibition in test [4] is 4.55%. In addition, the Potency in test [5] and in test [6] was above 20.6 µM throughout. Besides, the result in test [7] was inactive.
Regarding `Oc1ccc(Cl)cc1Sc1cc(Cl)ccc1O`, the Potency is above 11.4 µM in test [8]; 3.98 µM (active) in test [2]; 56.7 µM (active) in test [9]; above 46 µM in [5]; above 9.22 µM in test [6]; 31.6 µM (active) in [10]. Moreover, the Potency was 31.6 µM (active) in test [11], 31.6 µM (active) in test [12] and 39.8 µM (active) in test [13]. In addition, the activity change, negative = inhibition in [1] (at 7.69 µM (top of the series)) was -7.34%. The outcome in test [7] was inactive.
Turning to `Cc1c(N(C)CS(=O)(=O)O)c(=O)n(-c2ccccc2)n1C`, the results for the activity change, negative = inhibition in [1] (at 17.2 µM (top of the series)) and in test [3] (at 17.2 µM (top of the series)) were 6.43% and -4.94%, respectively. The Potency entry in [2] is “inactive”. For the same compound, the Potency in [5] and in [6] was above 20.6 µM throughout. Moreover, in test [7], the outcome was inactive.
For `COc1cccc2c1C(=O)c1c(O)c3c(c(O)c1C2=O)C[C@@](O)(C(C)=O)C[C@@H]3O[C@H]1C[C@H](N)[C@H](O)[C@H](C)O1`, the activity change, negative = inhibition was -116% (active) in [1] (at 17.2 µM (top of the series)) and -129% (active) in test [3] (at 17.2 µM (top of the series)). Besides, the Potency is 31.6 µM (active) in [2]; 4.61 µM (active) in test [14]; 0.0218 µM (active) in test [9]; 7.23 nM (active) in test [15]; 49.7 µM (active) in test [16]; 19.5 µM (active) in test [17]. In addition, the Potency in test [18] was 14.1 nM (active); in [5], > 46 µM and > 20.6 µM; in [6] it was above 46 µM; in [10] it was 0.251 µM (active); in test [13], 3.16 µM (active); in test [19], 7.94 nM (active). Further, in test [20], the Potency was 3.98 µM (active). Moreover, the activity, negative = inhibition in [4] is -103% (active).
In the case of `N[C@@H](Cc1cnc[nH]1)C(=O)O`, the activity change, negative = inhibition in test [1] (at 38 µM (top of the series)) is 2.79%; in test [3] (at 38 µM (top of the series)), -0.542%. In addition, the Potency result in test [2] is “inactive”. For the same compound, the Potency in test [5] and in test [6] was above 46 µM each time.
With `CCN(CCCc1ccccc1)CCCc1ccccc1`, the activity change, negative = inhibition is 18.6% and 13.2% in [1] (at 17.2 µM (top of the series)); -87% (active) in test [3] (at 17.2 µM (top of the series)). The Potency in [2] was 3.98 µM (active). Moreover, in test [4], the activity, negative = inhibition is 13.6% and 2.48%. In addition, the compound was classed as inactive in test [7].
For the compound `CCC(C(=O)OCCN(CC)CC)c1ccccc1` (centres undefined), the activity change, negative = inhibition in test [1] (at 17.2 µM (top of the series)) was 1.42%; in test [3] (at 17.2 µM (top of the series)), -83.4% (active). Also, the activity, negative = inhibition in test [4] was 2.13%. Also, the Potency in test [5] is above 20.6 µM.
